# Experimental data reported in PubChem BioAssay (NCATS).
# Where “and” joins values, the source holds several entries; their conditions need not be identical. Equal entries are not always repeated. A number with no mark means an inactive call. Records with an inconclusive call do not appear. Entries that show only a call come without a potency. Calls of active or inactive are those of the source. Unless noted, calls follow the shape of the dose curve; as a rule, active = well fitted curve in the direction sought with a large enough effect; inconclusive = small, poorly fitted or top-dose-only effect, or another doubt; inactive = no such curve, though single readings can be large; an effect the other way counts as inactive or inconclusive.
# Key:
# [1] = qHTS assay for measurement of the activity of small molecule inhibitors on Zika virus induced Caspase-3 activity in human iPSC derived neural progenitor cells (hNPCs) (AID 1224857); also: nearly all actives have a fitted effect of over 65% in size
# Procedure, shortened: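 hNPCs seeded 350 cells/well, cultured 16–20 h; compounds added 1 h before ZIKV (2 FFU/cell), 37 C 6 h. Caspase-Glo 3/7 luminescence after 30 min RT; % inhibition from induction scaled to uninfected (0%) and infected (100%) wells.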
# [2] = qHTS assay for measurement of the activity of small molecule inhibitors on Zika virus induced Caspase-3 activity in human astrocytoma cells (AID 1224859)
# Procedure, shortened: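 Luminescence read-out (Caspase-Glo 3/7, 30 min RT) of caspase activity in SNB-19 cells infected 6 h with ZIKV, 2 FFU/cell, after 1 h compound pretreatment; % inhibition from induction normalised to uninfected (0%) and infected (100%) wells.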
# [3] = qHTS assay to identify small molecule inhibitors of chordoma cells - UCH-1 (AID 1259355); also: nearly all actives have a fitted effect of over 55% in size
# Procedure, shortened: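 Seed 800 cells per well; incubate overnight at 37 C, 5% CO2. Add test compounds (15 concentrations), then the auranofin–topoisomerase-agent combination. Incubate 48hr, add CellTiter-Glo, wait 30min, read luminescence.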
# [4] = qHTS assay to identify small molecule inhibitors of chordoma cells - UCH-2 (AID 1259356); also: series mostly up to about 46 µM
# [5] = P-glycoprotein substrates identified in KB-8-5-11 adenocarcinoma cell line, qHTS therapeutic library screen (AID 1346987); also: nearly all actives have a fitted effect of over 65% in size; also: potency is read from the fitted curve at half-maximal effect
# Procedure, shortened: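 KB-8-5-11: colchicine-selected sub-line of KB-3-1 over-expressing P-gp; assay medium lacked colchicine. 72 h drug exposure at 37 degree C, CellTiter-Glo.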
# [6] = NS1 protein of Zika virus - qHTS assay to identify small molecule inhibitors in human HEK 293 cells (AID 1347053); also: series mostly up to about 46 µM; nearly all actives have a fitted effect of over 55% in size
# Procedure, shortened: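 Inhibition of NS1 expression was scored in HEK 293 cells given compound 1 h ahead of MR766 virus (MOI = 0.5). Following 24 h at 37 C, two anti-NS1 antibodies generated a TR-FRET signal, scaled between uninfected and infected controls.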
# [7] = qHTS of pediatric cancer cell lines to identify multiple opportunities for drug repurposing: Primary screen for TC32 cells (AID 1347089); also: nearly all actives have a fitted effect of over 60% in size
# Procedure, shortened: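 Measured quantity: luminescence from CellTiter-Glo, reflecting metabolically active TC32 cells following 48 h of compound. Curves came straight from multi-point titrations, with 8 or 11 points in primary and 11 in confirmatory screening.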
# [8] = Natriuretic polypeptide receptor (hNpr1) antagonism - Pilot counterscreen GloSensor control cell line (AID 1347045; calls by dose curve; also: series mostly up to about 38 µM)
# Procedure, shortened: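 HEK293 cells carrying the GloSensor cGMP sensor (GIP/pGS-40F) were loaded with 2% GloSensor reagent for 2 h, exposed to compounds for 30 min, and then stimulated with 50 uM sodium nitroprusside for 20 min at room temperature.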
# [9] = molecular target: T1, Tyrosine-protein phosphatase non-receptor type substrate 1 (Homo sapiens) + Leukocyte surface antigen CD47 (Homo sapiens) (UniProt P78324+Q08722); experiment: CD47-SIRPalpha protein protein interaction - LANCE assay qHTS validation (AID 1347057; active = well fitted curve in the direction sought with a large enough effect in the signal ratio, with a control signal flat, not every such curve was filed as active; the % refers to the signal ratio; also: series mostly up to about 38 µM)
# T1 sequence (P78324 whole entry, looked up): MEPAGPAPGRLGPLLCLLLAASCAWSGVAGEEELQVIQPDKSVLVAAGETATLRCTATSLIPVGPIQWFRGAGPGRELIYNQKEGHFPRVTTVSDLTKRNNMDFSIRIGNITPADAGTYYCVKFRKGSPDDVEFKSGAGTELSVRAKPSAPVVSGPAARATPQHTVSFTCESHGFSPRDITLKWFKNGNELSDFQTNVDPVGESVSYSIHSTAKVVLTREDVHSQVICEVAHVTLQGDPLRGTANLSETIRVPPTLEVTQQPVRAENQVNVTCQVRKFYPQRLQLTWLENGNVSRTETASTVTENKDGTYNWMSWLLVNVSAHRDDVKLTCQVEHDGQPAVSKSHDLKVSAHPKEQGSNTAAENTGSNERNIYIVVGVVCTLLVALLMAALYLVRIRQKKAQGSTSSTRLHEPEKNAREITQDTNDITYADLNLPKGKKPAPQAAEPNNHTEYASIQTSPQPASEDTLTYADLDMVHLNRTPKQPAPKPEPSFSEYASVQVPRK
# T1 sequence (Q08722 whole entry, looked up): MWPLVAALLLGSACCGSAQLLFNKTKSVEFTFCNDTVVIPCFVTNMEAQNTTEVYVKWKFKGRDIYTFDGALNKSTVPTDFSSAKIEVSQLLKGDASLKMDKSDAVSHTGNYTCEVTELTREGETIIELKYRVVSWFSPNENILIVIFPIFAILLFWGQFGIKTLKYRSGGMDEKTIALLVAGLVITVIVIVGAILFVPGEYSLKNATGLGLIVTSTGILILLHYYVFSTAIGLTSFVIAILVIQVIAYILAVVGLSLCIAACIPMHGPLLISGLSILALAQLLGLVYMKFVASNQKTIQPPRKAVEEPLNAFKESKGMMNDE
# Procedure, shortened: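 First, His-tagged CD47 and Eu-labelled anti-His antibody met the compound for 30 min; next, site-specifically biotinylated SIRPalpha was added for 30 min; finally streptavidin-APC was added before reading the TR-FRET ratio.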
# [10] = molecular target: T1, Tyrosine-protein phosphatase non-receptor type substrate 1 (Homo sapiens) + Leukocyte surface antigen CD47 (Homo sapiens); experiment: CD47-SIRPalpha protein protein interaction - Alpha assay qHTS validation (AID 1347059);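 also: bead proximity luminescence from CD47 binding SIRPalpha after compound preincubation with SIRPalpha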
# Procedure, shortened: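 Binding is measured by AlphaScreen proximity: Ni-NTA acceptor beads capture His-CD47, streptavidin donor beads capture biotin-SIRPalpha. Each of three additions (SIRPalpha with compound, CD47, beads) incubates 30 min at room temperature protected from light.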
# [11] = molecular target: Parathyroid hormone/parathyroid hormone-related peptide receptor (Homo sapiens) (UniProt Q03431); experiment: qHTS for PTHR1 Agonists: Optimization Screen against the NCGC LOPAC library (AID 1347079);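 also: GloSensor cAMP luminescence in HEK-293 GP2 cells expressing human PTHR1 with IBMX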
# Chain of Parathyroid hormone/parathyroid hormone-related peptide receptor (Homo sapiens) (Q03431 whole entry, looked up): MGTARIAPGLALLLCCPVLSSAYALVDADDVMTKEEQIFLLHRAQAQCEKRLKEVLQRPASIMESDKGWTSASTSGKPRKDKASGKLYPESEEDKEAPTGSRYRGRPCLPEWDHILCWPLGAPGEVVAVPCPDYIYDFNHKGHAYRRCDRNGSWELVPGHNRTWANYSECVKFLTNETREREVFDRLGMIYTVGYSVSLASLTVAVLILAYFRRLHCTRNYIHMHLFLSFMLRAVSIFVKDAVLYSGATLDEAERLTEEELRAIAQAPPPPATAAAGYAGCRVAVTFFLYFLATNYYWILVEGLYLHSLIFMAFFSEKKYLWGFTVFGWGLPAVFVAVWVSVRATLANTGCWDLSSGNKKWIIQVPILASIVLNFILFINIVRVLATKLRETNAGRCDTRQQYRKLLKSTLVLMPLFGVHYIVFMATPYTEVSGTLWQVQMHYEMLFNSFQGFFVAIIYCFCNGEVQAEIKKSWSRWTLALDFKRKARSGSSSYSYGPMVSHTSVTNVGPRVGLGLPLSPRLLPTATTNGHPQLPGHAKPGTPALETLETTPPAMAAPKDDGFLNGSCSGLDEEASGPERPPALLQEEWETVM
# Procedure, shortened: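 Compounds were tested across a qHTS titration. PTHR1-expressing GP2 cells report cAMP rises via GloSensor luminescence after 1 hr compound exposure at 37C with IBMX present.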
# [12] = Identifying Small Molecule Inhibitors of Pancreatic Cancer Stem Cells (SN12C, Adherent) (AID 1259358);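 also: cell survival measured after 48 h of compound exposure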
# Procedure, shortened: (§1)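 Adherent (2D) versus sphere (3D) formats; spheres generated 14 d in SCM beforehand. Compound transferred by pin tool after 4 h, 48 h incubation, CellTiter-Glo endpoint.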
# [13] = Identifying Small Molecule Inhibitors of Pancreatic Cancer Stem Cells (SN12C, Spheroid) (AID 1259360)
# Procedure, shortened: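 After a 4 h attachment period, compounds were pinned into wells and cultures held 48 h under standard incubator conditions. Viability was then measured as CellTiter-Glo luminescence following 10 min at room temperature.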
# [14] = Identifying Small Molecule Inhibitors of Pancreatic Cancer Stem Cells (A278, Adherent) (AID 1259361);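 also: viability read after 48 h compound exposure; nearly all actives have a fitted effect of over 35% in size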
# Procedure, shortened: as §1
# [15] = Identifying Small Molecule Inhibitors of Pancreatic Cancer Stem Cells (Panc1, Adherent) (AID 1259362); details: Potency: viability;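 also: compound exposure lasted 48 h before the viability read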
# Procedure, shortened: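 Luminescent ATP readout (CellTiter-Glo) quantifies surviving cells after a 48 h drug incubation. Normalization uses DMSO wells as no inhibition and media-only wells as full inhibition; bortezomib served as positive control.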
smiles,measurement,setting,value
COc1ccc2[nH]c(S(=O)Cc3ncc(C)c(OC)c3C)nc2n1 (stereo not drawn),outcome,[1],inactive
same,outcome,[2],inactive
same,Potency,[3],inactive
same,outcome,[4],inactive
same,Potency,[5],inactive
same,Potency,[6],inactive
same,Potency,[7],inactive
O=C1NS(=O)(=O)c2ccccc21,outcome,[1],inactive
same,outcome,[2],inactive
same,Potency,[3],inactive
same,outcome,[4],inactive
same,Potency,[5],inactive
same,Potency,[6],inactive
same,Potency,[7],inactive
CC(=O)CCC(=O)O,outcome,[1],inactive
same,outcome,[2],inactive
same,Potency,[3],inactive
same,outcome,[4],inactive
same,Potency,[5],inactive
same,Potency,[6],inactive
same,Potency,[7],inactive
CCCc1c(OCCCCc2nn[nH]n2)ccc(C(C)=O)c1O,outcome,[1],inactive
same,outcome,[2],inactive
same,Potency,[3],inactive
same,outcome,[4],inactive
same,Potency,[5],inactive
same,Potency,[6],inactive
same,Potency,[7],inactive
[O-][n+]1cccc(CO)c1,outcome,[1],inactive
same,outcome,[2],inactive
same,Potency,[3],inactive
same,outcome,[4],inactive
same,Potency,[5],inactive
same,Potency,[6],inactive
same,Potency,[7],inactive
CN1CCN(C2Cc3ccccc3Sc3ccc(Cl)cc32)CC1 (stereo not drawn),outcome,[1],inactive
same,outcome,[2],inactive
same,Potency,[3],inactive
same,outcome,[4],inactive
same,Potency,[5],inactive
same,outcome,[8],inactive
same,outcome,[9],inactive
same,outcome,[10],inactive
same,Potency,[11],inactive
same,Potency,[7],inactive
O=C(O)c1ccccc1-c1ccc(C(F)(F)F)cc1,outcome,[1],inactive
same,outcome,[2],inactive
same,Potency,[3],inactive
same,outcome,[4],inactive
same,Potency,[5],inactive
same,Potency,[6],inactive
same,Potency,[7],inactive
CC(C)(C)C(=O)NCCCC(=O)O,outcome,[1],inactive
same,outcome,[2],inactive
same,Potency,[3],inactive
same,outcome,[4],inactive
same,Potency,[5],inactive
same,Potency,[6],inactive
same,Potency,[7],inactive
CC1CC(OC(=O)C(O)c2ccccc2)CC(C)(C)N1C (stereo not drawn),outcome,[1],inactive
same,outcome,[2],inactive
same,Potency,[3],inactive
same,outcome,[4],inactive
same,Potency,[5],inactive
same,Potency,[6],inactive
same,Potency,[7],inactive
Oc1cn2c(n1)Nc1ccc(Cl)c(Cl)c1C2,outcome,[1],inactive
same,outcome,[2],inactive
same,Potency,[3],inactive
same,outcome,[4],inactive
same,outcome,[12],inactive
same,outcome,[13],inactive
same,IC50 (viability decrease),[14],inactive
same,Potency,[15],inactive
same,Potency,[5],18.4 nM (active) and 20.6 nM (active)
same,Potency,[6],inactive
same,Potency,[7],inactive
O=c1cc[nH]c(=S)[nH]1,outcome,[1],inactive
same,outcome,[2],inactive
same,Potency,[3],inactive
same,outcome,[4],inactive
same,Potency,[5],inactive
same,Potency,[6],inactive
same,Potency,[7],inactive
CCn1cc(C(=O)O)c(=O)c2cnc(N3CCNCC3)nc21,outcome,[1],inactive
same,outcome,[2],inactive
same,Potency,[3],inactive
same,outcome,[4],inactive
same,Potency,[5],inactive
same,Potency,[6],inactive
same,Potency,[7],inactive
Cc1c(Cl)cccc1Nc1ccccc1C(=O)O,outcome,[1],inactive
same,outcome,[2],inactive
same,Potency,[3],inactive
same,outcome,[4],inactive
same,Potency,[5],inactive
same,Potency,[6],inactive
same,Potency,[7],inactive
C[C@@H]1CCN(C(=O)[C@H](CCCN=C(N)N)NS(=O)(=O)c2cccc3c2NC[C@H](C)C3)[C@@H](C(=O)O)C1,outcome,[1],inactive
same,outcome,[2],inactive
same,Potency,[3],inactive
same,outcome,[4],inactive
same,Potency,[5],inactive
same,Potency,[6],inactive
same,Potency,[7],inactive
NC(=O)NNc1ccccc1,outcome,[1],inactive
same,outcome,[2],inactive
same,Potency,[3],inactive
same,outcome,[4],inactive
same,Potency,[5],inactive
same,Potency,[6],inactive
same,Potency,[7],inactive
CCOC(CN1CCN(CC(C)C(=O)c2ccccc2)CC1)c1ccccc1 (stereo not drawn),outcome,[1],inactive
same,outcome,[2],inactive
same,Potency,[3],inactive
same,outcome,[4],inactive
same,Potency,[5],inactive
same,Potency,[6],inactive
same,Potency,[7],inactive
C[C@]12CC[C@@H]3c4ccc(O)cc4CC[C@H]3[C@@H]1CC[C@@H]2OC(=O)CCC1CCCC1,outcome,[1],inactive
same,outcome,[2],inactive
same,Potency,[3],inactive
same,outcome,[4],inactive
same,Potency,[5],6.51 µM (active) and 8.2 µM (active)
same,Potency,[6],inactive
same,Potency,[7],inactive
COc1cc2[nH]c(=O)[nH]c(=O)c2cc1OC,outcome,[1],inactive
same,outcome,[2],inactive
same,Potency,[3],inactive
same,outcome,[4],inactive
same,Potency,[5],inactive
same,Potency,[6],inactive
same,Potency,[7],inactive
CC(C)(C)NCC(O)COc1ccc(NC(=O)NC2CCCCC2)cc1 (stereo not drawn),outcome,[1],inactive
same,outcome,[2],inactive
same,Potency,[3],inactive
same,outcome,[4],inactive
same,Potency,[5],inactive
same,Potency,[6],inactive
same,Potency,[7],inactive
CO/N=C(\C(=O)N[C@@H]1C(=O)N2C(C(=O)O)=C(CSc3nc(=O)c(O)nn3C)CS[C@H]12)c1csc(N)n1,outcome,[1],inactive
same,outcome,[2],inactive
same,Potency,[3],inactive
same,outcome,[4],inactive
same,Potency,[5],inactive
same,Potency,[6],inactive
same,Potency,[7],inactive
CC(COc1ccccc1)NC(C)C(O)c1ccc(O)cc1 (stereo not drawn),outcome,[1],inactive
same,outcome,[2],inactive
same,Potency,[3],inactive
same,outcome,[4],inactive
same,Potency,[5],inactive
same,Potency,[6],inactive
same,Potency,[7],inactive
N[C@H]1C(O)O[C@H](CO)[C@@H](O)[C@@H]1O (stereo partly drawn),outcome,[1],inactive
same,outcome,[2],inactive
same,Potency,[3],inactive
same,outcome,[4],inactive
same,Potency,[5],inactive
same,Potency,[6],inactive
same,Potency,[7],inactive
O=C(O)[C@@H]1CSCN1,outcome,[1],inactive
same,outcome,[2],inactive
same,Potency,[3],inactive
same,outcome,[4],inactive
same,Potency,[5],inactive
same,Potency,[6],inactive
same,Potency,[7],inactive
O=C(Oc1ccccc1C(=O)O)c1ccccc1O,outcome,[1],inactive
same,outcome,[2],inactive
same,Potency,[3],inactive
same,outcome,[4],inactive
same,Potency,[5],inactive
same,Potency,[6],inactive
same,Potency,[7],inactive
CC1(C)Oc2ccc(C#N)cc2[C@@H](N2CCCC2=O)[C@@H]1O,outcome,[1],inactive
same,outcome,[2],inactive
same,Potency,[3],inactive
same,outcome,[4],inactive
same,Potency,[5],inactive
same,Potency,[6],inactive
same,Potency,[7],inactive
C=CCn1c(=O)n([C@@H]2O[C@H](CO)[C@@H](O)[C@H]2O)c2nc(N)[nH]c(=O)c21,outcome,[1],inactive
same,outcome,[2],inactive
same,Potency,[3],inactive
same,outcome,[4],inactive
same,Potency,[5],inactive
same,Potency,[6],inactive
same,Potency,[7],inactive
Nc1ccc(S(=O)(=O)Nc2ccccc2)cc1,outcome,[1],inactive
same,outcome,[2],inactive
same,Potency,[3],inactive
same,outcome,[4],inactive
same,Potency,[5],inactive
same,Potency,[6],inactive
same,Potency,[7],inactive
CN(C)CCCO[C@@H]1[C@H]2OC(C)(C)O[C@H]2O[C@@H]1C(O)CO (stereo partly drawn),outcome,[1],inactive
same,outcome,[2],inactive
same,"activity, negative = inhibition",[3],-7.27% [at 1.88 µM]
same,outcome,[4],inactive
same,Potency,[5],inactive
same,Potency,[6],inactive
same,Potency,[7],inactive
